# Experimental data taken from the supplement of paper PMC11219838.
# Values without a mark were called inactive.
# Columns and labels:
# Conditions in all cases: 60 µM; 5 days; temperature: 20 °C
# Meloidogyne hapla J2 = experiment: proportion of mobile M. hapla J2 relative to DMSO control (fraction of DMSO control); higher = more viable, less nematicidal, active = 0.7 or less
# Procedure, shortened: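 Sealed 96-well plates, each well holding around 25 M. hapla J2 in distilled water with compound pinned to 60 µM final (0.6% v/v DMSO), were shaken at 200 rpm for 5 days at 20 °C. Then 2 µL of 1 M NaOH was added to each well. Microscope-scored mobility was normalised to the mean of DMSO-only wells from the same plate. Eight such wells were on each plate, and the two biological replicates were averaged.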
# [1] = test system: Caenorhabditis elegans dauer (daf-2(e1370)); experiment: proportion of mobile C. elegans dauer larvae relative to DMSO control (fraction of DMSO control); higher = more viable, less nematicidal, active = 0.63 or less; extreme values may be limits of the assay
# Procedure, shortened: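 The proportion of mobile worms, relative to DMSO wells, was scored by dissection microscope and averaged over two biological replicates. Worms were C. elegans dauers, about 20 per well in liquid NGM in 96-well plates, generated from synchronized larvae on MYOB plates with E. coli OP50 at 25 °C for 48 h. They were treated with compound pinned to 60 µM final (0.6% v/v DMSO) and kept in sealed plates shaken at 200 rpm for 5 days at 20 °C.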
# Ditylenchus dipsaci = experiment: proportion of mobile D. dipsaci (mixed stage) relative to DMSO control (fraction of DMSO control); higher = more viable, less nematicidal, active = 0.86 or less; extreme values may be limits of the assay
# Procedure, shortened: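 Mobility, expressed relative to DMSO controls, is the mean of two biological replicates. The test organisms were D. dipsaci grown on pea plants in Gamborg B-5 agar and extracted into water by filter funnel, with about 20 added per well of a 96-well plate in distilled water. Compound was pinned to 60 µM final (0.6% v/v DMSO), plates were sealed and shaken at 200 rpm for 5 days at 20 °C, and mobile worms were scored under a microscope once 2 µL 1 M NaOH had been added.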
Structure (SMILES),proportion of mobile M. hapla J2 (Meloidogyne hapla J2),proportion of mobile C. elegans dauer larvae [1],proportion of mobile D. dipsaci (Ditylenchus dipsaci)
Clc1ccc(SCc2nc(-c3ccccc3)no2)cc1,0.783,0.59 (active),1
Cc1cc(OCc2nc(-c3ccccc3)no2)ccc1Br,0.932,1,1
O=C(CSc1nnc(-c2ccco2)o1)Nc1cc(Cl)ccc1Cl,1.01,1,1
c1coc(-c2nnc(-c3ccco3)o2)c1,1.03,1,1
Cc1cc(Br)ccc1OCc1nc(-c2ccncc2)no1,1.01,1,1
COc1ccc(-c2nnc(SCC(=O)c3ccccc3)o2)cc1,0.767,1,1
Cc1ccc(OCc2nc(-c3ccncc3)no2)cc1C,1.03,1,1
Brc1ccc(-c2noc(-c3cccs3)n2)cc1,0.884,0.383 (active),1
CCOc1ccc(-c2nc(-c3ccccc3C)no2)cc1,0.692 (active),1,1
O=C(CSc1nnc(-c2ccccc2Cl)o1)Nc1ccccn1,0.946,1,1
C=C(C)COc1ccc(-c2nc(-c3cccnc3)no2)cc1,0.919,1,1
COc1ccccc1OCc1nc(-c2ccc(Cl)cc2)no1,1.01,1,1
Cn1cc(C(=O)CSc2nnc(-c3ccccc3)o2)c2ccccc21,1.01,1,1
COc1ccc(OCc2nc(-c3ccccc3)no2)cc1,0.891,1,1
O=C(CSc1nnc(-c2cccc(Cl)c2)o1)Nc1nccs1,0.894,1,1
CCOc1ccccc1NC(=O)CSc1nnc(-c2ccco2)o1,1.01,1,1
Cc1cccc(-c2noc(COc3ccc(C)c(C)c3)n2)c1,1.04,1,1
O=C(CSc1nnc(-c2ccccc2)o1)Nc1cccc(C(F)(F)F)c1,1,1,1
O=C(Nc1cccc(-c2noc(COc3ccccc3)n2)c1)c1cccs1,0.847,1,1
COc1ccc(-c2noc(COc3ccc(C(C)(C)C)cc3Br)n2)cc1,0.82,1,1
CCCOc1ccc(-c2ccc(-c3nc(-c4cccnc4)no3)cc2)cc1,1.02,1,1
Cc1cc(Cl)ccc1OCc1nc(-c2ccncc2)no1,1.02,1,1
CC(Oc1ccc(C(C)(C)C)cc1)c1nc(-c2ccncc2)no1 (centres undefined),0.856,1,1
Cc1ccc(-c2noc(COc3ccccc3C)n2)cc1,1.01,1,1
Clc1ccccc1OCc1nc(-c2cccs2)no1,1.06,1,1

Structure (SMILES),proportion of mobile M. hapla J2 (Meloidogyne hapla J2),proportion of mobile C. elegans dauer larvae [1],proportion of mobile D. dipsaci (Ditylenchus dipsaci)
COc1cccc(NC(=O)c2ccccc2-c2nc(-c3ccc(F)cc3)no2)c1,0.822,1,1
Fc1ccccc1-c1nc(-c2ccccc2)no1,0.991,1,1
COc1ccc(-c2nnc(SCc3c(Cl)cccc3Cl)o2)cc1,1,1,1
COc1ccccc1-c1nnc(SCC(=O)Nc2ccc(F)cc2)o1,0.995,1,1
Cc1ccc(-c2noc(-c3ccc(-n4nncc4C)cc3)n2)cc1,0.978,1,1
Brc1ccc(-c2noc(COc3ccccc3)n2)cc1,0.602 (active),1,1
CCOC(=O)c1c(NC(=O)CSc2nnc(-c3ccccc3OCC)o2)sc(C(C)=O)c1C,0.918,1,1
O=C(CSc1nnc(-c2ccccc2)o1)Nc1cccc(F)c1,0.853,1,1
CCOC(=O)c1c(NC(=O)CSc2nnc(-c3ccc(Cl)cc3)o2)sc(C)c1C,1.09,1,1
Cc1cccc(-c2nnc(SCC(=O)NCCc3ccccc3)o2)c1,0.872,1,1
COc1cccc(-c2nc(-c3ccc(F)cc3)no2)c1,0.862,1,1
COc1ccccc1-c1nnc(SCc2ccc(C#N)cc2)o1,0.897,1,1
Cc1csc(NC(=O)CSc2nnc(-c3ccccc3Cl)o2)n1,0.849,1,1
O=C(CSc1nnc(-c2ccccc2)o1)OCc1ccccc1,0.999,1,1
c1ccc2c(OCc3nc(-c4ccncc4)no3)cccc2c1,0.979,1,1
Cc1ccc(-c2noc(-c3ccc(C)cc3C)n2)cc1,0.869,1,1
Cc1cc(OCc2nc(-c3ccccn3)no2)ccc1Br,0.937,1,1
COc1cccc(-c2noc(-c3ccc(C)cc3Cl)n2)c1,1,1,1
Cc1ccccc1OCc1nc(-c2ccccc2)no1,0.821,1,1
CC(C)(C)c1ccc(OCc2nc(-c3ccncc3)no2)c(Br)c1,0.875,1,1
COc1ccc(-c2noc(-c3ccc(C)cc3)n2)cc1,0.998,1,0.932
CCNC(=O)c1ccccc1-c1nc(-c2ccc(OC)cc2)no1,0.785,1,1
COc1ccccc1OCc1nc(-c2cccc(C)c2)no1,0.871,1,1
Cc1cccc(-c2noc(-c3ccc(F)cc3)n2)c1,0.642 (active),1,1
Cc1ccccc1OCc1nc(-c2cccc(NC(=O)c3ccco3)c2)no1,1.03,1,1

Structure (SMILES),proportion of mobile M. hapla J2 (Meloidogyne hapla J2),proportion of mobile C. elegans dauer larvae [1],proportion of mobile D. dipsaci (Ditylenchus dipsaci)
COc1ccc(-c2nnc(SCC(=O)Nc3ccc(Br)c(C)c3)o2)cc1,0.999,1,1
COc1ccccc1-c1nnc(SCc2ccccc2C#N)o1,0.94,,1
CC(=O)c1c(C)cc(C)c(CSc2nnc(-c3ccco3)o2)c1C,0.906,1,1
Cc1ccc(-c2noc(-c3ccc(Br)o3)n2)s1,0.965,,1
CC(C)Oc1ccc(-c2nc(-c3ccccn3)no2)cc1,0.943,,1
COc1cccc(-c2noc(COc3ccc(C)cc3)n2)c1,0.769,,1
COc1ccccc1-c1nc(-c2ccc(C)cc2)no1,1.01,,1
O=C(CSc1nnc(-c2ccccc2)o1)Nc1ccc(F)cc1F,1.03,,1
O=C(CSc1nnc(-c2ccc(Cl)cc2)o1)c1ccccc1,0.772,1,1
COc1nc(C)ccc1-c1noc(-c2ccc(C(C)(C)C)cc2)n1,0.926,,1
O=C(CSc1nnc(-c2ccco2)o1)Nc1cccc(Cl)c1Cl,0.866,,1
COc1ccccc1-c1noc(-c2ccc(C(C)(C)C)cc2)n1,1.03,,1
c1ccc(OCc2nc(-c3cccs3)no2)cc1,0.652 (active),0.0278 (active),1
COc1ccc(-c2noc(-c3cc(C)ccc3C)n2)cc1,0.916,,1
COc1ccccc1-c1nnc(SCC(=O)Nc2nc(C)cs2)o1,0.91,1,1
CC(=O)Nc1ccc(NC(=O)c2ccccc2-c2nc(-c3cccc(C)c3)no2)cc1,1.01,,1
O=C(c1ccccc1-c1nc(-c2ccc(F)cc2)no1)N1CCCC1,1.06,,1
Cc1cnnn1-c1ccc(-c2nc(-c3ccc(Cl)cc3)no2)cc1,0.963,,1
O=C(CSc1nnc(-c2ccccc2)o1)Nc1ccc2ccccc2c1,1.01,,1
Cc1ccc(NC(=O)CSc2nnc(-c3ccc(C(C)(C)C)cc3)o2)c(C)c1,0.766,,1
CCCCSc1nnc(-c2ccc(Br)cc2)o1,1,0.5 (active),0.842 (active)
Cc1ccc(-c2nnc(SCc3ccccc3)o2)cc1,0.256 (active),,0.889
Cc1ccc(-c2nnc(SCC(=O)NCCc3ccccc3)o2)cc1,1.01,,1
CC1CC(C)CN(C(=O)CSc2nnc(-c3cccc(Cl)c3)o2)C1 (centres undefined),1.04,,1
